PubChem BioAssay (EPA / NIEHS)
Records with an inconclusive call do not appear. The source made the active and inactive calls. The calls were made as follows: active = hit-call score of the fitted dose curve at least 0.9, where 1 is the maximum; inconclusive = response in the unintended direction; inactive = score below 0.9.

Assay: ATG_M_06_XSP2: Attagene TRANS-FACTORIAL Multi-Species (XSP2) HepG2 Assay for M06 Transcription Factor (Internal Marker) (AID 2283811);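 also: hits are increases in signal above the DMSO baseline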
Protocol: ATG_XSP2_multi-species_TRANS is a cell-based, multiplexed assay created by modifying the existing Attagene TRANS-FACTORIAL system to include a panel of nuclear receptors from some or all the following species: human (Homo sapiens), mouse (Mus musculus), frog (Xenopus laevis), zebrafish (Danio rerio), chicken (Gallus gallus), and turtle (Chrysemys picta). The ECOTOX-FACTORIAL format uses HepG2, a human liver cell line, with measurements taken at 24 hours after chemical dosing in a 24-well plate. Xsp2 included 3 nM 6-alpha-fluorotestosterone and 1.5 nM norgestrel to stimulate the androgen receptor.ATG_M_06_XSP2 is one of 29 assay components measured or calculated from the ATG_XSP2_multi-species_TRANS assay. It is designed to make measurements of mRNA induction, a form of inducible reporter, as detected with fluorescence intensity signals by Reverse transcription polymerase chain reaction (RT-PCR) and Capillary electrophoresis technology.This assay endpoint, ATG_M_06_XSP2, was analyzed in the positive analysis fitting direction relative to DMSO as the negative control and baseline of activity. Using a type of inducible reporter, measures of mRNA for gain-of-signal activity can be used to understand the background control at the transcription factor-level as they relate to the gene. Furthermore, this assay endpoint can be referred to as a secondary readout, because this assay has produced multiple assay endpoints where this one serves a background control function. To generalize the intended target to other relatable targets, this assay endpoint is annotated to the background measurement intended target family, where the subfamily is internal marker.
Human liver HepG2 cells are transiently transfected with multiple reporter transcription units (MRTUs) in 6-well plates using FuGene 6 reagent (Roche; 3 ml FuGene/1 mg DNA). The MRTU constructs are regulated by a cis-regulating element (promoter). […] A major difference between the CIS and TRANS system is that in CIS activities of endogenous TFs are measured, whereas the TRANS assay evaluates changes in activities of exogenous, chimeric NR-Gal4 proteins. […] At the end of 24 hour incubation, total RNA was isolated using TriZol reagent (Invitrogen). The isolated RNA is then reverse-transcribed using oligo(dT) primer and Mo-MLV reverse transcriptase (Invitrogen) with DNAse I (Ambion) treatment for 30 min. The one-tenth of the produced cDNA was amplified by PCR using Taq DNA polymerase (Invitrogen) and two reporter sequence-specific primers. The PCR products were fluorescently labeled by primer extension with 6-arboxyfluorescein (6-FAM) 5'-labeled reporter sequence-specific primer (2 min at 95 C, 20 s at 68 C and 10 min at 72 C) and these products were digested with 5U of HpaI (New England Biolabs) for 2h at 37 C. The fragments were purified using Qiaquick PCR columns (Qiagen), analyzed on an ABI 3130xL genetic analyzer (Applied Biosystems) with peak positions identified by using a set of X-rhodamine (ROX)-labeled MapMarker1000 molecular weight standards (BioVentures). The raw capillary electrophoresis data was processed using Attagraph software (Attagene).

Row | Compound | outcome
1 | C[C@]12CCC(=O)C[C@@H]1CC[C@@H]1[C@@H]2CC[C@]2(C)[C@@H](O)CC[C@@H]12 | inactive
2 | CC12CC1(C)C(=O)N(c1cc(Cl)cc(Cl)c1)C2=O (stereo not given) | inactive
3 | Clc1ccc(C2(Cn3cncn3)CC(Br)CO2)c(Cl)c1 (stereo not given) | inactive
4 | C[C@]12CC[C@H](O)CC1=CC[C@@H]1[C@@H]2CC[C@]2(C)C(=O)CC[C@@H]12 | inactive
5 | CC(C)(C)CC(C)(C)c1ccc(O)cc1 | inactive
6 | COP(=O)(OC)O/C(=C\Cl)c1cc(Cl)c(Cl)cc1Cl | inactive
7 | CC1(C)CCC(Cc2ccc(Cl)cc2)C1(O)Cn1cncn1 (stereo not given) | inactive
8 | Oc1ccc(-c2ccccc2)cc1 | inactive
9 | CC(C)(C)c1cc(O)ccc1O | inactive
10 | O=S(=O)(c1ccc(Cl)cc1)c1ccc(Cl)cc1 | inactive
11 | CC(C)C1CCC(Cc2ccc(Cl)cc2)C1(O)Cn1cncn1 (stereo not given) | inactive
12 | CC(=O)C=C(C)C | inactive
13 | Oc1c(I)cc(I)cc1I | inactive
14 | O=C1C2(Cl)C3(Cl)C4(Cl)C(Cl)(Cl)C5(Cl)C3(Cl)C1(Cl)C5(Cl)C24Cl (stereo not given) | inactive
15 | C[C@H]1CCCC(=O)CCC/C=C/c2cc(O)cc(O)c2C(=O)O1 | inactive
